# Experiments:
# Experiment in all cases: DAPPL (digital affinity profiling via proximity ligation, sequencing); 10 mM Tris-HCl pH 7.5, 50 mM NaCl, 1 mM DTT, 4% glycerol, room temperature, 30 min; GST-TFs on glutathione beads, 16-mer random dsDNA library, 0.1% formaldehyde crosslink after washing; high values mean tight binding
# FEV = biological target: T1, FEV (Homo sapiens, UniProt Q99581 1-238); details: protein: recombinant; tags: N-terminal GST; dsDNA, one strand shown
# T1 sequence: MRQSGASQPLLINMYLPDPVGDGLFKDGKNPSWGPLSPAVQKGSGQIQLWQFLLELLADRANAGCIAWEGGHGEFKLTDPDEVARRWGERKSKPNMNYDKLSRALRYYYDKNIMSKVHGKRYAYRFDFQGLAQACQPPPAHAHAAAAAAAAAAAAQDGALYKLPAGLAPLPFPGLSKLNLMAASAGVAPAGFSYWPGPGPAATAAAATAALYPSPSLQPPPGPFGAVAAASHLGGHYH
# In short: (§1)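 Human transcription factors were made in yeast as GST fusions, captured on glutathione beads and barcoded with DNA. With a tag-only sample included, the pool was incubated with 200 nmole of a random double-stranded 16-mer DNA library in Tris/NaCl/DTT/glycerol buffer at room temperature for 30 min, then crosslinked with 0.1% formaldehyde after washing, ligated by proximity, amplified and sequenced. For binding signal, each hexamer's read frequency for a factor is divided by its frequency for the tag-only sample.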
# ETV5 = ETV5 (Homo sapiens, UniProt P41161 1-510); details: protein: recombinant; tags: N-terminal GST; dsDNA, one strand shown
# ETV5, sequence (P41161 whole entry): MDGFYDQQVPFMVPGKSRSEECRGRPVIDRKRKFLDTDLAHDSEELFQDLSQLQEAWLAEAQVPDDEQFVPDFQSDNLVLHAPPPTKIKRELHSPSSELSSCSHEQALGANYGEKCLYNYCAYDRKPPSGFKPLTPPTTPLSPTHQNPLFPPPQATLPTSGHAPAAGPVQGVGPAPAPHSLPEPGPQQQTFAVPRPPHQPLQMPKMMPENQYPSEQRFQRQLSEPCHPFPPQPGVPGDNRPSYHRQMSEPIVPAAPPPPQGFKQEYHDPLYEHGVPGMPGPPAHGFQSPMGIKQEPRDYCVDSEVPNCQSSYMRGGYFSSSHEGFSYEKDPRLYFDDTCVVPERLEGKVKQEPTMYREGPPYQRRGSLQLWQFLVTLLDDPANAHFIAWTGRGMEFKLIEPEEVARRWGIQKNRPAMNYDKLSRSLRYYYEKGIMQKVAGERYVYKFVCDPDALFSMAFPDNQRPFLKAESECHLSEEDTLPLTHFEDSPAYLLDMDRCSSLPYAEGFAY
# In short: as §1
# HSF1 = HSF1 (Homo sapiens, UniProt Q00613 1-529); details: protein: recombinant; tags: N-terminal GST; chain copies: 3; dsDNA, one strand shown
# HSF1, sequence (Q00613 whole entry): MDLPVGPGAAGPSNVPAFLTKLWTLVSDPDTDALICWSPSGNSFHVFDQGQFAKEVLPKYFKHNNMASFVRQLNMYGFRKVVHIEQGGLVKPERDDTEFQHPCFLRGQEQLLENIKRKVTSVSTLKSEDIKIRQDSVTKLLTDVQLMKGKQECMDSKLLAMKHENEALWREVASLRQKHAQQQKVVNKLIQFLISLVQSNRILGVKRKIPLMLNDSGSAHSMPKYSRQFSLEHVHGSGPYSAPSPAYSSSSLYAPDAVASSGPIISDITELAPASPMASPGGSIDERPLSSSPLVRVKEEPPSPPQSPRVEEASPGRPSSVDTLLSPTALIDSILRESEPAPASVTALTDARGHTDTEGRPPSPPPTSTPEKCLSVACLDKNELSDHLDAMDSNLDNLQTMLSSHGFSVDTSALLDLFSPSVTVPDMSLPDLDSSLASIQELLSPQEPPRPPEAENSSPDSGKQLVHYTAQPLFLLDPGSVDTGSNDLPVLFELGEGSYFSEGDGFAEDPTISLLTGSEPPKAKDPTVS
# In short: as §1
# SPIC = biological target: T2, SPIC (Homo sapiens, UniProt Q8N5J4 1-248); details: protein: recombinant; tags: N-terminal GST; dsDNA, one strand shown
# T2 sequence: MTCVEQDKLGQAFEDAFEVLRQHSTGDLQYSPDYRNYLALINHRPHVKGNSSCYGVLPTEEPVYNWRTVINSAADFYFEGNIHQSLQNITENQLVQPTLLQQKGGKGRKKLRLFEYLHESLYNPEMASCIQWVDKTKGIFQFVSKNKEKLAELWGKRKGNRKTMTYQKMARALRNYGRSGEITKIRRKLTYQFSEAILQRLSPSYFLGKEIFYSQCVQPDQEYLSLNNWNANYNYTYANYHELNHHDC
# In short: as §1
# ELF4 = ELF4 (Homo sapiens, UniProt Q99607 1-663); details: protein: recombinant; tags: N-terminal GST; dsDNA, one strand shown
# ELF4, sequence (Q99607 whole entry): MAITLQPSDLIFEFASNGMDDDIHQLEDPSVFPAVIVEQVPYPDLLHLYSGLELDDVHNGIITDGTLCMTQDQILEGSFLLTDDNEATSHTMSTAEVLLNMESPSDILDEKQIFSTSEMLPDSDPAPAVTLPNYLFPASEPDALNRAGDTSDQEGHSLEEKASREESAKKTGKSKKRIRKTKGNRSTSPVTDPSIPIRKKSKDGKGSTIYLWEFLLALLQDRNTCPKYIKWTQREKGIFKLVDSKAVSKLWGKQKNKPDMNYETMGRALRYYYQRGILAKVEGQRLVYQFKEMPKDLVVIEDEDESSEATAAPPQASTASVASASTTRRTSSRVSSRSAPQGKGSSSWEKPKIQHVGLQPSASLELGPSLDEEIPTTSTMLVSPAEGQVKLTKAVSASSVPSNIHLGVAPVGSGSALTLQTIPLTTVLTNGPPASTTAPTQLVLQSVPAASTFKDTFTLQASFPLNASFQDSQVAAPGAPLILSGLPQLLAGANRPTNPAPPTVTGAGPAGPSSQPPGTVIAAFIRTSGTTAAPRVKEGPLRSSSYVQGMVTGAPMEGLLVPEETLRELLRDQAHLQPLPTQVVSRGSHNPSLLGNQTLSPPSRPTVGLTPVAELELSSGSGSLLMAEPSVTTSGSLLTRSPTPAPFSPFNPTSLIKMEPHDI
# In short: as §1
# ELK4 = biological target: T3, ELK4 (Homo sapiens, UniProt P28324-2 1-405); details: protein: recombinant; tags: N-terminal GST; dsDNA, one strand shown
# T3 sequence: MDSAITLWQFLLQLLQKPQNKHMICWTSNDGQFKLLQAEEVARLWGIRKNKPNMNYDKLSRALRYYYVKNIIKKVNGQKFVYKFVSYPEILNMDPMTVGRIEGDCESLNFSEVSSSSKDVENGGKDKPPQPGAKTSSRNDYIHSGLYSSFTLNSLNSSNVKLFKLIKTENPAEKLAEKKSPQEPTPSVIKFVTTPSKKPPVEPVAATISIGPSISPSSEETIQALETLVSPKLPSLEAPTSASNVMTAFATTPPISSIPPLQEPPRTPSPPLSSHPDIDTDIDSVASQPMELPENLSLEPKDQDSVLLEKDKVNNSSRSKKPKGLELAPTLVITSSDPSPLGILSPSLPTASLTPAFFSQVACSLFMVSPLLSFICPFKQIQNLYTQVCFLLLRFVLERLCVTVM
# In short: as §1
# ETV2 = biological target: T4, ETV2 (Homo sapiens, UniProt O00321 1-342); details: protein: recombinant; tags: N-terminal GST; dsDNA, one strand shown
# T4 sequence: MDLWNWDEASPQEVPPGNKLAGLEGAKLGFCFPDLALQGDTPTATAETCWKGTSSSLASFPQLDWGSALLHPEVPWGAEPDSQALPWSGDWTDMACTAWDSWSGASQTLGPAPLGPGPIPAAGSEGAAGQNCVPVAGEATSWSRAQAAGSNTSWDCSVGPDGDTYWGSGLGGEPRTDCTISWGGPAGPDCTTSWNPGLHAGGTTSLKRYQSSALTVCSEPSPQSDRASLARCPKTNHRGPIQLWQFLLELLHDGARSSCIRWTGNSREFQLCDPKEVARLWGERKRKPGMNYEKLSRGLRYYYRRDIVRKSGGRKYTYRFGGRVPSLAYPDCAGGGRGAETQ
# In short: as §1
# ELF3 = biological target: T5, ELF3 (Homo sapiens, UniProt P78545 1-371); details: protein: recombinant; tags: N-terminal GST; dsDNA, one strand shown
# T5 sequence: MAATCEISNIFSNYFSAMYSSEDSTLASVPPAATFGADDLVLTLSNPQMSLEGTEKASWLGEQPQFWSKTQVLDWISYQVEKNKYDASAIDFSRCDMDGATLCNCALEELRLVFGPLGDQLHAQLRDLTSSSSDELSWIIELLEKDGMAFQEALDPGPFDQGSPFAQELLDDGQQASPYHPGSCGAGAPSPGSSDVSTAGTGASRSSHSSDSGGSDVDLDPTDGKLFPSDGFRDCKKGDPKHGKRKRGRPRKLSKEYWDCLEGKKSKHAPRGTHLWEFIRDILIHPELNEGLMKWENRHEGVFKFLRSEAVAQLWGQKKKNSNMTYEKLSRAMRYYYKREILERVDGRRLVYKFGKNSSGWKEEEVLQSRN
# In short: as §1
# CRX = CRX (Homo sapiens, UniProt O43186 1-299); details: protein: recombinant; tags: N-terminal GST; dsDNA, one strand shown
# CRX, sequence (O43186 whole entry): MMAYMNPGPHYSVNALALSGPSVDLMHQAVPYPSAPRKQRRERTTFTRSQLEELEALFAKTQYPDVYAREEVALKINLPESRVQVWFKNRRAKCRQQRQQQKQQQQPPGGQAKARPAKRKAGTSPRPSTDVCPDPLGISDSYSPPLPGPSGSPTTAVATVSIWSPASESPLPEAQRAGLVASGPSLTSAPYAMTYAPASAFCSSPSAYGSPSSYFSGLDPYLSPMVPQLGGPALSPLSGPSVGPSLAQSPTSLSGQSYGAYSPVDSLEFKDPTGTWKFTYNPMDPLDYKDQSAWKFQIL
# In short: as §1
# ETV1 = ETV1 (Homo sapiens, UniProt P50549 1-477); details: protein: recombinant; tags: N-terminal GST; dsDNA, one strand shown
# ETV1, sequence (P50549 whole entry): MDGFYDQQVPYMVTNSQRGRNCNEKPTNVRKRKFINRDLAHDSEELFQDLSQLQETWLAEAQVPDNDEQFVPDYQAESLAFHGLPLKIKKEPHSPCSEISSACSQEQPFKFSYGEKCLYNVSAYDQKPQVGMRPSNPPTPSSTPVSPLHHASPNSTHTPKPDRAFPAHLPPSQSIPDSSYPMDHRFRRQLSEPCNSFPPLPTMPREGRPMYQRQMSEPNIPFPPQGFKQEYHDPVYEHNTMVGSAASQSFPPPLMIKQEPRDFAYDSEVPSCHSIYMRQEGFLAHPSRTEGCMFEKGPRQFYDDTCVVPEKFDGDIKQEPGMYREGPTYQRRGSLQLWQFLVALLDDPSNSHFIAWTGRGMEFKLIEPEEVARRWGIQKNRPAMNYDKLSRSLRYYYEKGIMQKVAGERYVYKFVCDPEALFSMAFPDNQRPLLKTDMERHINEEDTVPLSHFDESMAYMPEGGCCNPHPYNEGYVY
# In short: as §1
# ERF = biological target: T6, ERF (Homo sapiens, UniProt P50548 1-548); details: protein: recombinant; tags: N-terminal GST; dsDNA, one strand shown
# T6 sequence: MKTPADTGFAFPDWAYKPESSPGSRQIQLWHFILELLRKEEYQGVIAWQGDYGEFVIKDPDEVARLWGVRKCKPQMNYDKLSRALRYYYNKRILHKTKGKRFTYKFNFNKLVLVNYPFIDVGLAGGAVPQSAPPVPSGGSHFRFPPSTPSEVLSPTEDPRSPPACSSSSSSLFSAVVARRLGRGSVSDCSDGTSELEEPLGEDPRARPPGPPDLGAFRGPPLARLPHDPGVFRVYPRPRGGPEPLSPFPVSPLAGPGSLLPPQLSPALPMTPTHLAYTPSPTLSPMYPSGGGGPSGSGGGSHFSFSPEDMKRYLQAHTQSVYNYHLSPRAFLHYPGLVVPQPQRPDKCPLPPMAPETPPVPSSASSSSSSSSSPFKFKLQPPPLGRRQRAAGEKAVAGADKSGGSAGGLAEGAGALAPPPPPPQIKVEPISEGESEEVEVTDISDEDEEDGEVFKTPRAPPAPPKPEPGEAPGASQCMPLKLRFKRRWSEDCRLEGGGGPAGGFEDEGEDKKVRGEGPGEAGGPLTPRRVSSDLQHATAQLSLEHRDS
# In short: as §1
# ETV3L = biological target: T7, ETV3L (Homo sapiens, UniProt Q6ZN32 1-361); details: protein: recombinant; tags: N-terminal GST; dsDNA, one strand shown
# T7 sequence: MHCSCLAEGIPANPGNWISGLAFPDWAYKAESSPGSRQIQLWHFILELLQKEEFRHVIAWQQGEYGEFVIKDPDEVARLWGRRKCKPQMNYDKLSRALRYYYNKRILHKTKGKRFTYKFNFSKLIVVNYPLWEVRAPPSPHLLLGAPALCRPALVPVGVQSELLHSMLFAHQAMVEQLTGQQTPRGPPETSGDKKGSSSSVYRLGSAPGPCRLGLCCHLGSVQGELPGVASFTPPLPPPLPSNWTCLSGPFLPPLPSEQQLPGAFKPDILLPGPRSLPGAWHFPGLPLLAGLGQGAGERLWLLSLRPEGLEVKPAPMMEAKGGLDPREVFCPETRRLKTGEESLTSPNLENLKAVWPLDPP
# In short: as §1
# ETS2 = biological target: T8, ETS2 (Homo sapiens, UniProt P15036 1-469); details: protein: recombinant; tags: N-terminal GST; dsDNA, one strand shown
# T8 sequence: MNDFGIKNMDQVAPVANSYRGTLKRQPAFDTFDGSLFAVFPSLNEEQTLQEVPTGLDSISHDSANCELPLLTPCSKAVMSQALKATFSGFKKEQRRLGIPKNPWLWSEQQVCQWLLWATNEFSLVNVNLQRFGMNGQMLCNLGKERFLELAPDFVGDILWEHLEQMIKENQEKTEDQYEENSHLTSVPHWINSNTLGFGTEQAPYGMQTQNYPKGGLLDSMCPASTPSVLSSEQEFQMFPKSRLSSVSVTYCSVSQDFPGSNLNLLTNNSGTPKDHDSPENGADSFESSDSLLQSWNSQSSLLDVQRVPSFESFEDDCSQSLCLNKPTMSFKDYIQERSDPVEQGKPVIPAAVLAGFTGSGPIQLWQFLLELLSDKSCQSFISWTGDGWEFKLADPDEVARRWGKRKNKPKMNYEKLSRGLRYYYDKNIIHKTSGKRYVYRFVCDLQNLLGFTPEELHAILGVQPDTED
# In short: as §1
# SPDEF = biological target: T9, SPDEF (Homo sapiens, UniProt O95238 1-335); details: protein: recombinant; tags: N-terminal GST; dsDNA, one strand shown
# T9 sequence: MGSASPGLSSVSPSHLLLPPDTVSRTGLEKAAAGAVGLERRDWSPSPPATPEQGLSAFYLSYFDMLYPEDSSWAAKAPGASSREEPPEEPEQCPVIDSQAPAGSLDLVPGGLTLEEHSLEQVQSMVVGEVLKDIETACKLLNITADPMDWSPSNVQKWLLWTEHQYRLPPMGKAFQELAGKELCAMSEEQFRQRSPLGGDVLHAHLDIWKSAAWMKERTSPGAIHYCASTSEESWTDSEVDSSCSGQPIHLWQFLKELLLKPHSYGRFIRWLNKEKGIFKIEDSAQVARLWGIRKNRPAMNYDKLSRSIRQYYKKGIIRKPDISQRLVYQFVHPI
# In short: as §1
# ETV7 = biological target: T10, ETV7 (Homo sapiens, UniProt Q9Y603 1-341); details: protein: recombinant; tags: N-terminal GST; dsDNA, one strand shown
# T10 sequence: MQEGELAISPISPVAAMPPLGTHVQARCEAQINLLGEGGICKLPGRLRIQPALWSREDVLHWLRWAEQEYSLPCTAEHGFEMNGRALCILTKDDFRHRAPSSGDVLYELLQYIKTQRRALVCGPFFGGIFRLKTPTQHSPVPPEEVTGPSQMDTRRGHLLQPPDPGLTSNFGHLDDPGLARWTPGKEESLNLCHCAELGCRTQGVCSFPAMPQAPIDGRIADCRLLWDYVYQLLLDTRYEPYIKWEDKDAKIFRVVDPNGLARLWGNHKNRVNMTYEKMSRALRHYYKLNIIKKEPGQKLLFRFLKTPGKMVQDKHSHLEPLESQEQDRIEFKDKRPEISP
# In short: as §1
# ELF5 = biological target: T11, ELF5 (Homo sapiens, UniProt Q9UKW6-2 1-255); details: protein: recombinant; tags: N-terminal GST; dsDNA, one strand shown
# T11 sequence: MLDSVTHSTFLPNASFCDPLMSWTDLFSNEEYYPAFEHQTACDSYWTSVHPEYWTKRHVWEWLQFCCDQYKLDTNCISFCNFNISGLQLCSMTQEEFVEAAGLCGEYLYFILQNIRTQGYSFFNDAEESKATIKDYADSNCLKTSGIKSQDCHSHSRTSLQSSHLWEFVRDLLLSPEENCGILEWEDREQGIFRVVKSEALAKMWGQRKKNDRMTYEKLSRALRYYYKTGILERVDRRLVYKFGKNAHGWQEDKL
# In short: as §1
# ETV3 = biological target: T12, ETV3 (Homo sapiens, UniProt P41162-2 1-143); details: protein: recombinant; tags: N-terminal GST; dsDNA, one strand shown
# T12 sequence: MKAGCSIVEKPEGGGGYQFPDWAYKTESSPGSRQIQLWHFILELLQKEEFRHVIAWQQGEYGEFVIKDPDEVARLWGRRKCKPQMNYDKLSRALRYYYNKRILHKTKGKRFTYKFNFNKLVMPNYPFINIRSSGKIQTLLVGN
# In short: as §1
# ETV6 = ETV6 (Homo sapiens, UniProt P41212 1-452); details: protein: recombinant; tags: N-terminal GST; dsDNA, one strand shown
# ETV6, sequence (P41212 whole entry): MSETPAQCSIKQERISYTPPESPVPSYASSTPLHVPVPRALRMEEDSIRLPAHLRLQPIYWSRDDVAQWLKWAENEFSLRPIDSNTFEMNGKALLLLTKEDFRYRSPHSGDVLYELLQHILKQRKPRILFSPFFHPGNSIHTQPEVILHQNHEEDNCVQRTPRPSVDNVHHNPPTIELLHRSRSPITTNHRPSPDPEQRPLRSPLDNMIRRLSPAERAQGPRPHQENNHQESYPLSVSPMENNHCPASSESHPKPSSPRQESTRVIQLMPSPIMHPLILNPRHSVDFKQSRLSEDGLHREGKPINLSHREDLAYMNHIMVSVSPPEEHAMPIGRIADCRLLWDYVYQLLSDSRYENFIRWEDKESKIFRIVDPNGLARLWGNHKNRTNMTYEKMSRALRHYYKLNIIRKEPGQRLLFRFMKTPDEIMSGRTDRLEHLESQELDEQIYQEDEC
# In short: as §1
sequence,measurement,setting,value
AAGATT,binding signal,FEV,"1.06 fold enrichment (6-mer frequency, TF over GST control)"
same,binding signal,ETV5,"1.25 fold enrichment (6-mer frequency, TF over GST control)"
same,binding signal,HSF1,"2.11 fold enrichment (6-mer frequency, TF over GST control)"
same,binding signal,SPIC,"1.12 fold enrichment (6-mer frequency, TF over GST control)"
same,binding signal,ELF4,"1.22 fold enrichment (6-mer frequency, TF over GST control)"
same,binding signal,ELK4,"1.35 fold enrichment (6-mer frequency, TF over GST control)"
same,binding signal,ETV2,"1.16 fold enrichment (6-mer frequency, TF over GST control)"
same,binding signal,ELF3,"1.08 fold enrichment (6-mer frequency, TF over GST control)"
same,binding signal,CRX,"2.4 fold enrichment (6-mer frequency, TF over GST control)"
same,binding signal,ETV1,"1.18 fold enrichment (6-mer frequency, TF over GST control)"
same,binding signal,ERF,"1.1 fold enrichment (6-mer frequency, TF over GST control)"
same,binding signal,ETV3L,"1.18 fold enrichment (6-mer frequency, TF over GST control)"
same,binding signal,ETS2,"1.18 fold enrichment (6-mer frequency, TF over GST control)"
same,binding signal,SPDEF,"1.16 fold enrichment (6-mer frequency, TF over GST control)"
same,binding signal,ETV7,"1.16 fold enrichment (6-mer frequency, TF over GST control)"
same,binding signal,ELF5,"1.14 fold enrichment (6-mer frequency, TF over GST control)"
same,binding signal,ETV3,"1.14 fold enrichment (6-mer frequency, TF over GST control)"
same,binding signal,ETV6,"1.19 fold enrichment (6-mer frequency, TF over GST control)"
